Experimental findings from PubChem BioAssay (Tox21) are described below.

Test [1] in a line: qHTS assay for small molecules that induce genotoxicity in human embryonic kidney cells expressing luciferase-tagged ATAD5 (AID 651632). Further: on the % scale 0 is the no-effect control and ±100 the full control effect; nearly all actives have a fitted effect of over 15% in size. The method in brief: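 ATAD5-luc HEK293T, 2,000 cells/well; cpd or DMSO pin-transferred; 16 hr, 37C/5% CO2; Amplite 30 min RT; luminescence.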
In general terms: qHTS replaces the single test concentration by a dilution series.

Test [2] in a line: qHTS assay for small molecule disruptors of the mitochondrial membrane potential - cell viability (AID 720634; calls by dose curve;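 further: human HepG2 liver cancer cells; on the % scale 0 is the no-effect control and ±100 the full control effect; nearly all actives have a fitted effect of over 20% in size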). The method in brief: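 Cells: HepG2, 2,000/well, attached overnight. Compound 1 hr, 37 C/5% CO2. +m-MPI dye, +CellTiter-Glo 30 min RT. Readout: luminescence (ATP).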
Test [3] in a line: qHTS assay for small molecule disruptors of the mitochondrial membrane potential (AID 720635). Further: potency means the concentration at half of the fitted maximal effect. The method in brief: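 Mitochondrial membrane potential tracked with Mito-MPS dye, red aggregates (ex 540/em 590 nm) against green monomers (ex 490/em 535 nm). Compound treatment 1 hr at 37C, dye 30 min in HepG2.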
Test [4] can be described thus: qHTS assay to test for compound auto fluorescence at 590 nm (red) in HepG2 cells (AID 720674). Further: on the % scale 0 is the no-effect control and ±100 the full control effect. The method in brief: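 1 hr compound incubation on HepG2 cells, 37 C, 5% CO2; plate read ex 540 nm / em 590 nm; intensities reported as Rose Bengal sodium equivalents.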
Test [5] is described as follows: qHTS assay to test for compound auto fluorescence at 535 nm (green) in HepG2 cells (AID 720675). Further: on the % scale 0 is the no-effect control and ±100 the full control effect.
A short description of test [6]: qHTS assay to test for compound auto fluorescence at 460 nm (blue) in HEK293 cells (AID 720678). Further: on the % scale 0 is the no-effect control and ±100 the full control effect. The method in brief:
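Blue-channel (Ex/Em 405/460 nm) intensity measured in HEK293 cultures after overnight compound exposure at 37C; signal expressed relative to triamterene. Cells plated 2,000 per well in 10% dialyzed FBS medium and allowed 4-5 hr to attach.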

The nature of test [7]: qHTS assay to test for compound auto fluorescence at 535 nm (green) in HEK293 cells (AID 720680). Further: on the % scale 0 is the no-effect control and ±100 the full control effect.
A short description of test [8]: qHTS assay to test for compound auto fluorescence at 460 nm (blue) in HEK293 cell free culture (AID 720681). Further: on the % scale 0 is the no-effect control and ±100 the full control effect. The method in brief:
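Blue fluorescence (Ex 405/Em 460 nm, triamterene-equivalent) was read immediately after pin transfer of compound or DMSO into medium (DMEM, 10% FBS) without cells.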

A short description of test [9]: qHTS assay to test for compound auto fluorescence at 535 nm (green) in HEK293 cell free culture (AID 720682). Further: on the % scale 0 is the no-effect control and ±100 the full control effect. The method in brief: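 Read-out: 485/535 nm fluorescence intensity, calibrated against fluorescein. Medium only (DMEM + 10% FBS, no cells); test compound or DMSO vehicle added by pintool before plate reading.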
Test [10] can be described thus: qHTS assay to test for compound auto fluorescence at 590 nm (red) in HEK293 cell free culture (AID 720683). Further: on the % scale 0 is the no-effect control and ±100 the full control effect. The method in brief:
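Red-channel autofluorescence of compounds in culture medium (DMEM, 10% FBS), no cells, measured at 540/590 nm. Rose Bengal sodium is the reference fluorophore for equivalence.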

Test [11] in a line: qHTS assay to test for compound auto fluorescence at 590 nm (red) in HepG2 cell free culture (AID 720684). Further: on the % scale 0 is the no-effect control and ±100 the full control effect. The method in brief:
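Plate contents were MEM with 10% FBS plus test compound or DMSO, no cells. Fluorescence was recorded with 540 nm excitation and 590 nm emission.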

Test [12] can be described thus: qHTS assay to test for compound auto fluorescence at 460 nm (blue) in HepG2 cell free culture (AID 720685). Further: on the % scale 0 is the no-effect control and ±100 the full control effect. The method in brief:
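Compound (23 nL) or DMSO pinned into cell-free MEM with 10% FBS; blue fluorescence read at 405/460 nm excitation/emission, expressed as auto-fluorescence equivalency to triamterene.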

Test [13] is described as follows: qHTS assay to test for compound auto fluorescence at 535 nm (green) in HepG2 cell free culture (AID 720686). Further: on the % scale 0 is the no-effect control and ±100 the full control effect.
Test [14] in a line: qHTS assay to test for compound auto fluorescence at 460 nm (blue) in HepG2 cells (AID 720687). Further: on the % scale 0 is the no-effect control and ±100 the full control effect. The method in brief:
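Blue-channel autofluorescence (Ex/Em 405/460 nm, triamterene-equivalent) was measured after 1 hr compound exposure at 37 C, 5% CO2. Cells were HepG2, plated overnight at 37 C in MEM plus 10% FBS.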

In test [15] the target is Glucocorticoid receptor (Homo sapiens) (UniProt P04150). Kind of test: qHTS assay to identify small molecule antagonists of the glucocorticoid receptor (GR) signaling pathway (AID 720692; active means well fitted inhibition curve with a large enough effect in the signal ratio in the repeat runs, not every such curve was filed as active; the % refers to the signal ratio; further: potency means the concentration at half of the fitted maximal effect). The method in brief: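 HeLa GR-bla cells; cmpd + dex 5 nM final, 18 h 37 C; LiveBLAzer B/G FRET substrate 2 h RT; fluorescence intensity read. Antagonist mode, qHTS.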
Chain of Glucocorticoid receptor (Homo sapiens) (P04150 whole entry, looked up): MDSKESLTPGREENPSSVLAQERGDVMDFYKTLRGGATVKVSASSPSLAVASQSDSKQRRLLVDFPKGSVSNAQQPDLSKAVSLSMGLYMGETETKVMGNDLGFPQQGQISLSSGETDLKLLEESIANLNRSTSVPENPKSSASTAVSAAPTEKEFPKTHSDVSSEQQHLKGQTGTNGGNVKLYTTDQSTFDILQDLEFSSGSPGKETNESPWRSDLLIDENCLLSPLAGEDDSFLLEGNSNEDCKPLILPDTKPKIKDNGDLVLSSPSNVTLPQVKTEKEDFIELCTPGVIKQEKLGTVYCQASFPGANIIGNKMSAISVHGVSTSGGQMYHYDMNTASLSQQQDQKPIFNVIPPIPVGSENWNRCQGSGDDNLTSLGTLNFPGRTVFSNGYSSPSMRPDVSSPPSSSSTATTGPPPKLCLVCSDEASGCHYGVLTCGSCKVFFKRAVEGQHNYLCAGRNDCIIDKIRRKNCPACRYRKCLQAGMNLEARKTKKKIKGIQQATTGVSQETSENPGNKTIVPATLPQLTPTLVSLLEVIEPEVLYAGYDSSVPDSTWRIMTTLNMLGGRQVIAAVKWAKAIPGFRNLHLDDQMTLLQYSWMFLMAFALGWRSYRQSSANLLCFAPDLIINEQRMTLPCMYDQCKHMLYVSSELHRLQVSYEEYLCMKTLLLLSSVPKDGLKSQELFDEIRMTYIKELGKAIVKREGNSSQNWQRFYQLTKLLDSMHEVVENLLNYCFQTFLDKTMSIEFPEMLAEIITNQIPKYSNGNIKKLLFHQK
Test [16] can be described thus: qHTS assay for small molecule agonists of the p53 signaling pathway - cell viability (AID 651633; calls by dose curve; further: nearly all actives have a fitted effect of over 30% in size; further: potency means the concentration at half of the fitted maximal effect). The method in brief:
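Viability counter-read: CellTiter-Glo luminescence (30 min, room temperature) in the same p53RE-bla plates. These plates had been exposed to compounds for 16 h at 37 C.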

Test [17] can be described thus: qHTS assay to test for compound auto fluorescence at 590 nm (red) in HEK293 cells (AID 720679). Further: on the % scale 0 is the no-effect control and ±100 the full control effect. The method in brief:
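Red-channel autofluorescence (Ex/Em 540/590 nm; Rose Bengal sodium reference) was measured after overnight 37C, 5% CO2 exposure of attached HEK293 cells, 2,000 per well in medium with 10% dialyzed FBS.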

Test [18] concerns the target Glucocorticoid receptor (Homo sapiens) (UniProt P04150). Kind of test: qHTS assay to identify small molecule agonists of the glucocorticoid receptor (GR) signaling pathway (AID 720691; active means well fitted activation curve with a large enough effect in the signal ratio in the repeat runs, not every such curve was filed as active; the % refers to the signal ratio; further: on the % scale 0 is the no-effect control and ±100 the full control effect). As to conditions: GR-bla HeLa, beta-lactamase reporter ratio, 18 h; activation: at 62.4 µM (top of the series). The method in brief: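 Fluorescence intensity from LiveBLAzer B/G FRET substrate (2 h, room temperature) reports beta-lactamase expression driven by the glucocorticoid response element in GR-bla HeLa cells after 18 h compound exposure at 37 C.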

Test [19] is described as follows: qHTS assay for small molecules that induce genotoxicity in human embryonic kidney cells expressing luciferase-tagged ATAD5 - cell viability (AID 651634; calls by dose curve; further: nearly all actives have a fitted effect of over 25% in size; further: potency means the concentration at half of the fitted maximal effect). The method in brief: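 Fluorescence from CellTiter-Fluor, reporting protease activity within live cells, served as the viability read-out. HEK293T cells carrying luciferase-tagged ATAD5 had been treated with compound for 15.5 hr at 37C.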

Molecules are shown by their SMILES. “And” between values parts separate entries of the source, which are not always exact repeats. Identical values can stand only once. A number with no mark means an inactive call. Results filed as inconclusive are left out. The source made the active and inactive calls. Unless noted, the call rests on the fitted dose curve; in most records, active means well fitted curve in the direction sought with a large enough effect in the repeat runs; inconclusive means weak or mixed curves; inactive means no such curve, though single readings can be large; an effect the other way counts as inactive or inconclusive.

`C=C(c1ccc(C(=O)O)cc1)c1cc2c(cc1C)C(C)(C)CCC2(C)C`: the Potency result in test [1], in test [2], in test [4], in [5], in test [6] and in [7] was “inactive” in each case. For the same molecule, the Potency entry in [8], in test [9], in test [10], in test [11], in [12] and in test [13] was “inactive” each time. In [14], the Potency entry was “inactive”. For the same molecule, the Potency in [3] was 9.44 µM (active) and 21.7 µM (active); in [15], 9.77 µM (active).
On to `CCN(CC)CCOc1ccc(C(O)(Cc2ccc(Cl)cc2)c2ccc(C)cc2)cc1` (stereo not drawn), for which the Potency entry in test [1], in test [2], in [4], in [5], in [6] and in test [7] was “inactive” in each case. In addition, the Potency entry in test [8], in test [9], in test [10], in [11], in test [12] and in test [13] was “inactive” throughout. In addition, the Potency entry in test [14] is “inactive”.
Regarding `SCCCCCCCCS`, the Potency result in test [16], in test [4], in [5], in test [6], in test [17] and in test [7] was “inactive” each time. The Potency entry in test [8], in [9], in test [10], in [11], in test [12] and in [13] was “inactive” each time. Also, the Potency result in test [14] is “inactive”.
As for `S=C(SSSSSSC(=S)N1CCCCC1)N1CCCCC1`, the Potency result in test [2] and in [18] was “inactive” throughout. For the same molecule, the fluorescence, relative to Rose Bengal in test [4] is -0.0183% [at 18.6 µM]. Also, the fluorescence, % of fluorescein control in [5] is -0.0182% [at 18.6 µM]; in [13], -0.0879% [at 18.6 µM]. For the same molecule, the fluorescence, % of triamterene in [6] was 0.0298% [at 18.6 µM]. Further, the fluorescence, % of fluorescent control in [17] is 0.199% [at 18.6 µM]; in test [8], -0.263% [at 18.6 µM]; in [10], 0.0303% [at 18.6 µM]; in [12], -0.225% [at 18.6 µM]; in test [14] it was 0.0837% [at 18.6 µM]. Besides, the fluorescence, % of fluorescein in [7] was -0.141% [at 18.6 µM]. Moreover, the activity change in [9] is -0.0539% [at 18.6 µM, stronger effect = higher value]. The fluorescence, % of Rose Bengal in [11] is -0.0342% [at 18.6 µM].
In the case of `Clc1ccc(C(Cn2ccnc2)OCc2ccsc2Cl)c(Cl)c1` (stereo not drawn), the Potency entry in [1], in [5], in test [6], in test [17], in [7] and in test [8] was “inactive” in each case. Further, the Potency entry in test [9], in test [10], in [11], in test [12], in test [13] and in test [14] was “inactive” in each case.
Consider `Cc1cc(Nc2ccc(O)cc2)ccc1N`, for which the Potency entry in [16], in test [4], in test [5], in [6], in test [17] and in test [7] was “inactive” throughout. For the same molecule, the Potency entry in test [8], in [9], in [10], in test [11], in test [12] and in test [13] was “inactive” each time. Besides, the Potency entry in test [14] is “inactive”. In addition, the Potency in [19] was 27.2 µM (active); in [3], 6.82 µM (active).
Turning to `C=C[C@](C)(O)CC[C@@H]1[C@@]2(C)CCCC(C)(C)[C@@H]2CC[C@@]1(C)O`, the Potency result in test [1], in test [4], in test [5], in test [6], in test [17] and in test [7] was “inactive” each time. Further, the Potency result in [8], in test [9], in [10], in test [11], in [12] and in test [13] was “inactive” each time. In test [14], the Potency entry is “inactive”. Further, the Potency in [3] was 43.3 µM (active).
`N#CSCSc1nc2ccccc2s1`: the results for the Potency in test [16], in test [3] and in test [15] were 21.7 µM (active), 30.6 µM (active) and 24.5 µM (active), respectively. Besides, the Potency entry in test [19], in test [2], in test [4], in test [5], in test [6] and in [17] was “inactive” in each case. The Potency result in [7], in [8], in test [9], in test [10], in test [11] and in test [12] was “inactive” in each case. The Potency result in [13] and in test [14] was “inactive” in each case.
